For 13 compounds, ΔTm results are on record in ChEMBL document CHEMBL5308504, “Tm Shift (DSF) assay results for EUbOPEN Chemogenomics Library” (2023).

Structures are written as SMILES.

Experiment [1] addresses Bromodomain-containing protein 4 (Homo sapiens) (UniProt O60885). The settings on record: Compound concentration 20.0 uM, Protein concentration 2.0 uM, Result type QC Liability.
Experiment [2] has as its target T1, Transcription intermediary factor 1-alpha (Homo sapiens) (UniProt O15164).
T1 sequence (whole entry): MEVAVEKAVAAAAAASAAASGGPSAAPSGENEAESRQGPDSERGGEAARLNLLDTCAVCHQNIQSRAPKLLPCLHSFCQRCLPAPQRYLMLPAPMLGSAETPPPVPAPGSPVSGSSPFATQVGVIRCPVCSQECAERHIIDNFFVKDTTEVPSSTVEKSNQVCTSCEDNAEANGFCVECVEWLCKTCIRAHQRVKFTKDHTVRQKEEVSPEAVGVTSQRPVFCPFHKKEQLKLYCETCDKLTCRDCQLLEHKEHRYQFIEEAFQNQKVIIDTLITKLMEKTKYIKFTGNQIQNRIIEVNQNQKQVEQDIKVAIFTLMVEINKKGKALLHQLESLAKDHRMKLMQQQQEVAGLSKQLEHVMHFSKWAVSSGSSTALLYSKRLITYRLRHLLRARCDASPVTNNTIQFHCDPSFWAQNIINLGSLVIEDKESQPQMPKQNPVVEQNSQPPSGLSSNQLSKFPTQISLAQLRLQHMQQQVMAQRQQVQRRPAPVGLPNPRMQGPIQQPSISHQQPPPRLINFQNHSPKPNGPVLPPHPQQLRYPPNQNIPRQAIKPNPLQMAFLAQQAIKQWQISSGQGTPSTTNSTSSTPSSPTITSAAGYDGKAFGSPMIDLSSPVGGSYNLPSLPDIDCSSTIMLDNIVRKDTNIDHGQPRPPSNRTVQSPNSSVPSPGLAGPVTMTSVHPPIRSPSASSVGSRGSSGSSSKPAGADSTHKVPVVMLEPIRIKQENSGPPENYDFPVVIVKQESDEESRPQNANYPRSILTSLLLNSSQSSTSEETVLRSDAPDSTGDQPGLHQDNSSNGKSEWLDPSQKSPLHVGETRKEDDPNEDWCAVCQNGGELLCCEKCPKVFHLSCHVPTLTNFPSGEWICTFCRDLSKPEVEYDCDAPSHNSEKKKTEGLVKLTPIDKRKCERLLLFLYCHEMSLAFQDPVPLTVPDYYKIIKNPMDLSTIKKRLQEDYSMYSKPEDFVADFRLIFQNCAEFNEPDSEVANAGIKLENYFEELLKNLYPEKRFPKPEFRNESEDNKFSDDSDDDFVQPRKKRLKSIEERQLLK
The settings on record: Compound concentration 20.0 uM, Protein concentration 2.0 uM, Result type QC Liability.

For orientation: ΔTm means the shift of the melting midpoint relative to a reference. On to `O=C(O)c1cc(F)c2nc(N3[C@@H]4CC[C@H]3C[C@@H](OCc3c(-c5ccccc5OC(F)(F)F)noc3C3CC3)C4)sc2c1`, for which the ΔTm in experiment [1] is -7.4 °C; in experiment [2] it was -1.62 °C.

For `O=C(O)c1cc(-c2ccccc2)ccc1O`, the results for the ΔTm in experiment [1] and in experiment [2] were -1.31 °C and -1.78 °C, respectively.

Regarding `COc1cc(C(=O)NC2CCN(C)CC2)ccc1Nc1ncc2c(n1)N(C1CCCC1)CC(F)(F)C(=O)N2C`, the ΔTm in experiment [1] was 7.37 °C; in experiment [2], -2.21 °C.

For `NS(=O)(=O)c1ccc(Nc2nc(OCC3CCCCC3)c3nc[nH]c3n2)cc1`, the ΔTm is 0.59 °C in experiment [1] and -0.84 °C in experiment [2].

As for `CN1CCC(F)(Cn2cnc(-c3ccc(F)cn3)c2-c2ccnc3[nH]ccc23)CC1`, the shift in melting temperature (ΔTm) in experiment [1] is -2.6 °C; in experiment [2], -2.99 °C.

For `Cc1c(NC(=O)c2ccc(C(C)(C)C)cc2)cccc1-c1cn(C)c(=O)c(Nc2ccc(C(=O)N3CCOCC3)cc2)n1`, the ΔTm is -9.46 °C in experiment [1] and 0.14 °C in experiment [2].

Take `CCOc1ccc(S(=O)(=O)Nc2ccc(Cl)cc2C#Cc2cnc(C(=O)O)cc2OC)c2ncccc12`: the figures for the ΔTm in experiment [1] and in experiment [2] were -1.6 °C and 0.27 °C, respectively.

`NC(=O)OC[C@H](NC(=O)Cn1nc(-c2ccc(Cl)cc2)n(C[C@H](O)C(F)(F)F)c1=O)c1cccc(C(F)(F)F)c1`: the ΔTm in experiment [1] stood at 0.39 °C; in experiment [2], 0.59 °C.

Regarding `CC1(C)C(=O)N([C@H]2CCc3c(O)cccc32)c2nc(Nc3cccc(CN4CCCC4)c3)ncc21`, the ΔTm in experiment [1] is -2.45 °C; in experiment [2] it was -2.64 °C.

Turning to `O=S(=O)(Nc1ccc(C(O)(C(F)(F)F)C(F)(F)F)cc1)c1cccs1`, the thermal shift (ΔTm) is -2.9 °C in experiment [1] and -0.69 °C in experiment [2].

Regarding `COc1cc(C)c(S(=O)(=O)N(C)CCOCC(=O)N(C)[C@H]2CCC[C@@H](N3CCN(C)CC3)C2)c(C)c1`, the ΔTm in experiment [1] was -1.54 °C; in experiment [2], 0.17 °C.

As to `CCN(CC)C(=O)C1CN2CCc3cc(OC)c(OC)cc3C2CC1OC(C)=O` (stereo unspecified), the ΔTm in experiment [1] is -0.18 °C; in experiment [2] it was 0.29 °C.

`C[C@@H](Oc1cc(-n2cnc3ccc(OC4CCN(C)CC4)cc32)sc1C(N)=O)c1ccccc1Cl`: the ΔTm was -2.01 °C in experiment [1] and -2.55 °C in experiment [2].
